This passage reports outcome and AC50 results from PubChem BioAssay (EPA / NIEHS).

Read-out in experiment [1]: E-selectin (Homo sapiens) (UniProt P16581)
The experiment can be described thus: BSK_SAg_Eselectin: BioMAP Diversity Plus: SAg Assay for Eselectin Biomarker Activity (AID 2283091). The following applies: primary human HUVEC with PBMC; actives raise or lower the signal. A digest of the protocol:
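Cell-surface E-selectin is read by ELISA at 24 h in the SAg co-culture of HUVEC and PBMC. Curves are fitted in both directions relative to DMSO. Parallel SRB total-protein staining tracks overt toxicity.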

Read-out in experiment [2]: Monokine induced gamma interferon (MIG), CXCL9 (gene 4283)
The experiment can be described thus: BSK_SAg_MIG: BioMAP Diversity Plus: SAg Assay for Monokine induced gamma interferon (MIG) Biomarker Activity (AID 2283092). The following applies: primary human HUVEC with PBMC; actives raise or lower the signal. A digest of the protocol: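 Endothelial cells and PBMC were co-cultured, exposed to test chemicals, and sampled 24 h later. MIG was measured by ELISA, and responses were fitted in both directions relative to DMSO.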

Experiment [3] can be described thus: BSK_SAg_PBMCCytotoxicity: PBMC Cytotoxicity Assessment in the BioMAP Diversity Plus: SAg Assay (AID 2283093).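 Also: PBMC viability measured as Alamar Blue reduction fluorescence at 546/580 nm; fitted both ways against DMSO so a hit may be loss or gain of signal.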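 As to AC50: PBMC superantigen activated with SEB plus TSST-1 one hour after compound addition.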 The conditions noted are these: primary human HUVEC with PBMC. A digest of the protocol: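 Compound added to 75,000 PBMC/well for 1 h; SEB and TSST-1 then added at 20 ng/mL final each; 90 h incubation; Alamar Blue 6 h; read 546/580 nm ex/em. Activity fitted bidirectionally relative to DMSO baseline.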

Read-out in experiment [4]: Interleukin-8 (IL8), CXCL8 (gene 3576)
The experiment can be described thus: BSK_SAg_IL8: BioMAP Diversity Plus: SAg Assay for Interleukin-8 (IL8) Biomarker Activity (AID 2283094). The conditions noted are these: primary human HUVEC with PBMC; actives raise or lower the signal. A digest of the protocol: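 Human umbilical vein endothelial cells co-cultured with peripheral blood mononuclear cells; IL-8 measured by ELISA 24 h after chemical dosing. Bidirectional concentration-response fitting used DMSO as negative control and activity baseline.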

Experiment [5] in a line: BSK_SAg_Proliferation: Cell Proliferation Assessment in the BioMAP Diversity Plus: SAg Assay (AID 2283095).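 Also: relative cell number as total protein by SRB absorbance in sub-confluent culture.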 The following applies: primary human HUVEC with PBMC. A digest of the protocol:
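Human umbilical vein endothelial cells co-cultured with peripheral blood mononuclear cells; total protein measured by sulforhodamine B staining (0.1% SRB after 10% TCA fixation), absorbance at 560 nm, at 96 h. Bidirectional fit against DMSO baseline.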

A short description of experiment [6]: BSK_SAg_SRB: Viability Assessment in the BioMAP Diversity Plus: SAg Assay (AID 2283096).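 Also: cells read one day after compound addition; hits may be either gain or loss of signal compared with DMSO.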 The conditions noted are these: primary human HUVEC with PBMC. A digest of the protocol:
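Total protein by sulforhodamine B staining, 24 h after dosing, in HUVEC–PBMC co-culture; DMSO-referenced bidirectional fitting.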

For experiment [7], the target named is human CYP1A1, CYP1A1 (gene 1543) (UniProt P04798). Kind of experiment: NVS_ADME_hCYP1A1: NovaScreen (NVS) CYP450-related Enzyme Activity (ADME) Assay for human CYP1A1 (AID 2283100; active = hit-call score of the fitted dose curve at least 0.9, where 1 is the maximum). A digest of the protocol:
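Chemicals were first tested in duplicate at 10 uM, and those passing a 30% inhibition threshold were rerun as concentration series topping at 20 uM. Fluorescence read-out of recombinant enzyme turnover after 1 h, relative to acetonitrile.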

Experiment [8] deals with human CYP2B6, CYP2B6 (gene 1555) (UniProt P20813). Kind of experiment: NVS_ADME_hCYP2B6: NovaScreen (NVS) CYP450-related Enzyme Activity (ADME) Assay for human CYP2B6 (AID 2283101; active = hit-call score of the fitted dose curve at least 0.9, where 1 is the maximum). A digest of the protocol:
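Cell-free recombinant enzyme assay with a fluorogenic substrate; fluorescence intensity read 1 hour after dosing. Loss of signal relative to acetonitrile negative control indicates inhibition. Primary screen run in duplicate at 10 uM, actives then tested in concentration series.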

The target in experiment [9] is human CYP2C9, CYP2C9 (gene 1559) (UniProt P11712). Kind of experiment: NVS_ADME_hCYP2C9: NovaScreen (NVS) CYP450-related Enzyme Activity (ADME) Assay for human CYP2C9 (AID 2283108; active = hit-call score of the fitted dose curve at least 0.9, where 1 is the maximum). A digest of the protocol: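 Fluorescence readout of CYP2C9 activity (SF9-expressed human enzyme) at 0.75 h. The primary screen used 10 uM in duplicate, with concentration-response follow-up for actives; acetonitrile was the negative control.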

Experiment [10] deals with Cytochrome P450 2C19 (Homo sapiens) (UniProt P33261). The experiment can be described thus: NVS_ADME_hCYP2C19: NovaScreen (NVS) CYP450-related Enzyme Activity (ADME) Assay for human CYP2C19 (AID 2283113; active = hit-call score of the fitted dose curve at least 0.9, where 1 is the maximum;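 also: potency for inhibition seen as loss of fluorescent signal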). A digest of the protocol: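 Compounds first screened in duplicate at 10 uM, then confirmed in concentration series. Insect-cell-expressed human CYP2C19 turned over a fluorogenic substrate, and fluorescence was read after 1 h. Inhibition taken as signal loss relative to acetonitrile.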

For experiment [11], the target named is rat CYP2A2, Cyp2a2 (gene 24895) (UniProt P15149). Kind of experiment: NVS_ADME_rCYP2A2: NovaScreen (NVS) CYP450-related Enzyme Activity (ADME) Assay for rat CYP2A2 (AID 2283116; active = hit-call score of the fitted dose curve at least 0.9, where 1 is the maximum). A digest of the protocol:
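Cell-free recombinant rat CYP2A2 activity with fluorogenic substrate, fluorescence read 0.2 h after dosing. Chemicals screened at 10 uM in duplicate, hits then run in concentration-response up to 20 uM; signal loss versus acetonitrile baseline.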

In experiment [12] the target is rat CYP2C11, Cyp2c11 (gene 29277) (UniProt P08683). The experiment can be described thus: NVS_ADME_rCYP2C11: NovaScreen (NVS) CYP450-related Enzyme Activity (ADME) Assay for rat CYP2C11 (AID 2283118; active = hit-call score of the fitted dose curve at least 0.9, where 1 is the maximum). A digest of the protocol:
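Cell-free recombinant rat enzyme with fluorescent substrate; readout 0.33 h after dosing, loss of signal versus acetonitrile control. Initial duplicate single-point at 10 uM; actives rerun in concentration series.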

The test system of a further experiment is rat CYP2C6, gene 293989. Kind of experiment: NVS_ADME_rCYP2C6: NovaScreen (NVS) CYP450-related Enzyme Activity (ADME) Assay for rat CYP2C6 (AID 2283120; active = hit-call score of the fitted dose curve at least 0.9, where 1 is the maximum). A digest of the protocol:
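Cell-free recombinant rat CYP2C6 with fluorogenic substrate, read by fluorescence 1 h after dosing; acetonitrile as negative control. Primary screen at 10 uM in duplicate, actives then in concentration-response up to 20 uM.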

The next experiment deals with rat CYP3A1, gene 25642. Kind of experiment: NVS_ADME_rCYP3A1: NovaScreen (NVS) CYP450-related Enzyme Activity (ADME) Assay for rat CYP3A1 (AID 2283126; active = hit-call score of the fitted dose curve at least 0.9, where 1 is the maximum). A digest of the protocol: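 Cell-free recombinant CYP assay with fluorescent substrate, read 0.5 h after dosing. Screened at 10 uM in duplicate, hits at up to 20 uM in concentration-response; loss of signal versus acetonitrile baseline.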

Experiment [13] has as its target human CYP19A1, CYP19A1 (gene 1588) (UniProt P11511). Kind of experiment: NVS_ADME_hCYP19A1: NovaScreen (NVS) CYP450-related Enzyme Activity (ADME) Assay for human CYP19A1 (AID 2283098; active = hit-call score of the fitted dose curve at least 0.9, where 1 is the maximum). A digest of the protocol:
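Biochem, cell-free; recombinant enzyme + specific substrate; fluorescence intensity at 0.5 h post-dose; 10 uM duplicate primary, conc. series for actives; acetonitrile = negative control/baseline; positive and negative controls on every plate.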

Experiment [14] deals with Cytochrome P450 3A4 (Homo sapiens) (UniProt P08684). The experiment can be described thus: NVS_ADME_hCYP3A4: NovaScreen (NVS) CYP450-related Enzyme Activity (ADME) Assay for human CYP3A4 (AID 2283110; active = hit-call score of the fitted dose curve at least 0.9, where 1 is the maximum). A digest of the protocol:
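Compounds were first screened in duplicate at 10 uM against recombinant CYP3A4 produced in insect cells, then actives were run in concentration series. Enzyme activity was measured by fluorescence after 0.33 hour, with acetonitrile as baseline.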

Experiment [15] concerns the target human CYP2D6, CYP2D6 (gene 1565) (UniProt P10635). The experiment can be described thus: NVS_ADME_hCYP2D6: NovaScreen (NVS) CYP450-related Enzyme Activity (ADME) Assay for human CYP2D6 (AID 2283107; active = hit-call score of the fitted dose curve at least 0.9, where 1 is the maximum). A digest of the protocol: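 Fluorescence readout of recombinant CYP2D6 (insect-cell derived) activity after 1 h incubation with test chemical. Acetonitrile served as baseline, loss-of-signal direction. Single-concentration duplicate screening at 10 uM preceded concentration-response retesting.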

Experiment [16] deals with human CYP1A2, CYP1A2 (gene 1544) (UniProt P05177). Kind of experiment: NVS_ADME_hCYP1A2: NovaScreen (NVS) CYP450-related Enzyme Activity (ADME) Assay for human CYP1A2 (AID 2283102; active = hit-call score of the fitted dose curve at least 0.9, where 1 is the maximum). A digest of the protocol:
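Enzyme activity of insect-cell-expressed human CYP1A2 measured by fluorescence 0.5 h after compound addition, relative to acetonitrile. Compounds first tested in duplicate at 10 uM, actives followed up in concentration series.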

SMILES strings stand for the structures. “And” between values parts separate entries of the source, which are not always exact repeats. Equal entries are not always repeated. Results filed as inconclusive are left out. Some compounds were tested as several samples or in several runs, with calls that do not always agree. The source made the active and inactive calls. The calls were made as follows, unless noted: active = hit-call score of the fitted dose curve at least 0.9, where 1 is the maximum; inactive = score below 0.9.

Chain of human CYP19A1, CYP19A1 (gene 1588) (P11511 whole entry, looked up): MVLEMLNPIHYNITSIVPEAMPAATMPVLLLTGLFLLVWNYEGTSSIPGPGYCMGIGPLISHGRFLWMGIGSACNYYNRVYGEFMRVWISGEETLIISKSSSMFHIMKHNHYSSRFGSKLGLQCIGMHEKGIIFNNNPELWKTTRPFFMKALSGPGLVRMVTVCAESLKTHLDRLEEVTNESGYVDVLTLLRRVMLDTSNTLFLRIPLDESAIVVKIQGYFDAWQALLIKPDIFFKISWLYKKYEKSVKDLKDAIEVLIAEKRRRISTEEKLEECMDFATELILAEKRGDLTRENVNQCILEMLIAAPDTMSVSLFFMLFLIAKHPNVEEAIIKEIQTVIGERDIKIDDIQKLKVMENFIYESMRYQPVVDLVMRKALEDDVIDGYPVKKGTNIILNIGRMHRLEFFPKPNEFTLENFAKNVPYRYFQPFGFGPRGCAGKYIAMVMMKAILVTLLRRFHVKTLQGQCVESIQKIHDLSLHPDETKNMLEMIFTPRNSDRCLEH
Chain of human CYP1A1, CYP1A1 (gene 1543) (P04798 whole entry, looked up): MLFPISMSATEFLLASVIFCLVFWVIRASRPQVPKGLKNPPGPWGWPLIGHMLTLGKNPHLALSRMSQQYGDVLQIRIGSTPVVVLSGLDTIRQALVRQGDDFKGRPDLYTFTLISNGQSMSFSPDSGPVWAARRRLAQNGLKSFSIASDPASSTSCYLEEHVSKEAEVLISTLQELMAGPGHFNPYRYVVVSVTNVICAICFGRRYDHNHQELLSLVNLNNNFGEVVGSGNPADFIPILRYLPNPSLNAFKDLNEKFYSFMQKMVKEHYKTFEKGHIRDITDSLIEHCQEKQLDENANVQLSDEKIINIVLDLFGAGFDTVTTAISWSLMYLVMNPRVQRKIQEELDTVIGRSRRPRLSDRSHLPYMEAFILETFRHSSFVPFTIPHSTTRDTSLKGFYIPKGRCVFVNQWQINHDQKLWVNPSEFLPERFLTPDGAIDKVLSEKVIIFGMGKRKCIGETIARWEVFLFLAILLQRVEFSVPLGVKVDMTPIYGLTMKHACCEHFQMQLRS
Chain of rat CYP2A2, Cyp2a2 (gene 24895) (P15149 whole entry, looked up): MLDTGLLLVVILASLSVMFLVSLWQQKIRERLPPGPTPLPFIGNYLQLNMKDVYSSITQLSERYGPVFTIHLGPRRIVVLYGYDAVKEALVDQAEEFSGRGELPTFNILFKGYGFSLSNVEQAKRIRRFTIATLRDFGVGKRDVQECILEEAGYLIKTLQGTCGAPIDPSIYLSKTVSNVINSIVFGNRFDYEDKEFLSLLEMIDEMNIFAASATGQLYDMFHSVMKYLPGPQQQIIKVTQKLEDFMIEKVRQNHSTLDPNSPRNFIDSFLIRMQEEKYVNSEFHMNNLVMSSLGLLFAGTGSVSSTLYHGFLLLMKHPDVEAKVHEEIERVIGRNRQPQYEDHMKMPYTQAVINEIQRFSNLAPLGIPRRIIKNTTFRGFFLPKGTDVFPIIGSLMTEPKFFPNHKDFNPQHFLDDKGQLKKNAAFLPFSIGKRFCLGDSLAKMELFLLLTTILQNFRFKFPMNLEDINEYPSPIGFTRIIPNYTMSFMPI
Chain of rat CYP2C11, Cyp2c11 (gene 29277) (P08683 whole entry, looked up): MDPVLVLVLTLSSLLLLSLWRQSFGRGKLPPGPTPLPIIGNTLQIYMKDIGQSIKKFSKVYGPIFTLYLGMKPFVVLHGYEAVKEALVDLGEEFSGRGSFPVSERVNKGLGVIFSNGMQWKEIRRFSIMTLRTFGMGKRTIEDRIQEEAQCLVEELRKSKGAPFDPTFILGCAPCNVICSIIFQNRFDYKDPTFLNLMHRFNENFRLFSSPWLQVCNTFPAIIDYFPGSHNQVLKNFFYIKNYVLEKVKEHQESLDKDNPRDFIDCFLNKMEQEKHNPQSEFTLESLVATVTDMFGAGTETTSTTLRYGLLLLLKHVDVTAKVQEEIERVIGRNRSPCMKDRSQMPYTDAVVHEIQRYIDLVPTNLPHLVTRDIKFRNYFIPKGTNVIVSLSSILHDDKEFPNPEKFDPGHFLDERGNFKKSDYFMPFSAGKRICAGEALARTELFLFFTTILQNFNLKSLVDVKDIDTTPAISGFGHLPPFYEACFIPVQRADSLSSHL
Chain of human CYP2C9, CYP2C9 (gene 1559) (P11712 whole entry, looked up): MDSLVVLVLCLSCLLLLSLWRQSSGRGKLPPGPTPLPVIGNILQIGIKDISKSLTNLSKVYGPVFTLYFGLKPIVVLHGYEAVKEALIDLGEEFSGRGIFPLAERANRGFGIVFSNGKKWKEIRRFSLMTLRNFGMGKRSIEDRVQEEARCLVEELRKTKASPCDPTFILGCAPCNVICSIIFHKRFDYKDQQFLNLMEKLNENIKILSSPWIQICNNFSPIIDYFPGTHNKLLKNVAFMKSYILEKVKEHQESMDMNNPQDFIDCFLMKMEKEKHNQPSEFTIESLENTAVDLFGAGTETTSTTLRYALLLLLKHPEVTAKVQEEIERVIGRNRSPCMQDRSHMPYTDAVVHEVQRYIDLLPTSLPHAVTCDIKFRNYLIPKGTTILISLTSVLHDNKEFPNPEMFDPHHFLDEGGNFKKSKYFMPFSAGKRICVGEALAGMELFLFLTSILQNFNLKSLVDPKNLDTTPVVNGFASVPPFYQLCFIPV
Chain of E-selectin (Homo sapiens) (P16581 whole entry, looked up): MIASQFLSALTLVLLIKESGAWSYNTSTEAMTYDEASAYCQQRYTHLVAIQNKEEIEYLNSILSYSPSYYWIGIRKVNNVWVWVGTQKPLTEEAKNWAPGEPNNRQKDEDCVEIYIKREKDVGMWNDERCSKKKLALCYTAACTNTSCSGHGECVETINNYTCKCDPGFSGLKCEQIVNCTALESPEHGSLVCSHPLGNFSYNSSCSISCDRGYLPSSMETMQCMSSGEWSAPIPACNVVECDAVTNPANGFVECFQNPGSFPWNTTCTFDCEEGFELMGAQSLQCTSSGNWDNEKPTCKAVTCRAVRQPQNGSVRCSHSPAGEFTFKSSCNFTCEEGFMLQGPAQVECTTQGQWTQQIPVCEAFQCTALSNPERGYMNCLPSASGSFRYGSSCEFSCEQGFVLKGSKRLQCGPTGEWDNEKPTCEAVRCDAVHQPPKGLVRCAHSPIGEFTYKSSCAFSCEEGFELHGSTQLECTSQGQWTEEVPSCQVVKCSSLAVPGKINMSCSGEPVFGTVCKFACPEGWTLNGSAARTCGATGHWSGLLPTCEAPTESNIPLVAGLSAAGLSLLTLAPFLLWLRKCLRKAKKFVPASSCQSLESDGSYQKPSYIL
Chain of human CYP2D6, CYP2D6 (gene 1565) (P10635 whole entry, looked up): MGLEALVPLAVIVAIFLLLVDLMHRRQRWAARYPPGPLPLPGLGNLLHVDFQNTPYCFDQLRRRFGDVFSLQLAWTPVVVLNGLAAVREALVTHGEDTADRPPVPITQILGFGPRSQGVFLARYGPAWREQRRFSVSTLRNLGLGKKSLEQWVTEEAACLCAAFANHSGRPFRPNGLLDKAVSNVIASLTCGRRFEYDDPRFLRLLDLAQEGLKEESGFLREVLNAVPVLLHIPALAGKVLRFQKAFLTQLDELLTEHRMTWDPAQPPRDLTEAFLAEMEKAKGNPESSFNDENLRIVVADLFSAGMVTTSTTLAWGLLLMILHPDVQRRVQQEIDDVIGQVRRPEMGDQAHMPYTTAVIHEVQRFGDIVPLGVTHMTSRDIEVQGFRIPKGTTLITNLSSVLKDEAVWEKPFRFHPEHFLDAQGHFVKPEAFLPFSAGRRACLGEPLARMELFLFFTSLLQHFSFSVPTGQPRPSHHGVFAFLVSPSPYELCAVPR
Chain of human CYP2B6, CYP2B6 (gene 1555) (P20813 whole entry, looked up): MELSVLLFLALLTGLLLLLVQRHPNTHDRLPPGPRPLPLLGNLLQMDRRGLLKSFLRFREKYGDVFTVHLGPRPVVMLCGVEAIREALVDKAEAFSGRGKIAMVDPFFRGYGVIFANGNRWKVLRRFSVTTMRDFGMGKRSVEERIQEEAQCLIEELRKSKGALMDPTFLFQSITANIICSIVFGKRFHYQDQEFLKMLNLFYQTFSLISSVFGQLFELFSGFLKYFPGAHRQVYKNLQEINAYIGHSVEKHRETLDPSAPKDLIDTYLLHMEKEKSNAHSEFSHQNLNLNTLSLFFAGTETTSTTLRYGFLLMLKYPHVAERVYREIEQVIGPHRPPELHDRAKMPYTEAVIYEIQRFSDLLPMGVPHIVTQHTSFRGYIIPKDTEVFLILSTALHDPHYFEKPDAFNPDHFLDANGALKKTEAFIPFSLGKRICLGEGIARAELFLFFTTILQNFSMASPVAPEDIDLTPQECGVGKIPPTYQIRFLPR
Chain of human CYP1A2, CYP1A2 (gene 1544) (P05177 whole entry, looked up): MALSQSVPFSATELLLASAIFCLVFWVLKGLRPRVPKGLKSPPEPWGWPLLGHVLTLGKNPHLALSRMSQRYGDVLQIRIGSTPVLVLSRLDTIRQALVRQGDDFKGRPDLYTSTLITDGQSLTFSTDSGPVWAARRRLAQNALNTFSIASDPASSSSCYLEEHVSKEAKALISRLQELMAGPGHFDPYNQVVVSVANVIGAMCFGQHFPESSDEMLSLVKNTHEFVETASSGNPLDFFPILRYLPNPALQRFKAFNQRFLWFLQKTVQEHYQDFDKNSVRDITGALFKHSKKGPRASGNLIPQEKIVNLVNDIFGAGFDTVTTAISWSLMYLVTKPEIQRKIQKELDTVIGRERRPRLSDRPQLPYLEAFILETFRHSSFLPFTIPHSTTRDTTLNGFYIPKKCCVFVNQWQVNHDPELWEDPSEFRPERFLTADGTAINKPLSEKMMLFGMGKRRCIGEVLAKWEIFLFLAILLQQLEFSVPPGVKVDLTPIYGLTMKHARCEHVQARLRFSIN

By AC50 is commonly meant the concentration giving half of the maximal activity seen. In the case of `C#C[C@]1(O)CC[C@H]2[C@@H]3CCc4cc(O)ccc4[C@H]3CC[C@@]21C`, the outcome in experiment [1], in experiment [2], in experiment [3], in experiment [4], in [7] and in experiment [8] was inactive. Further, the AC50 in [5] was 5.51 µM (active); in [6], 5.5 µM (active); in experiment [9] it was 6.68 µM (active) and 7.82 µM (active) and 6.49 µM (active); in experiment [10] it was 1.02 µM (active) and 2.09 µM (active) and 1.18 µM (active); in experiment [11], 785 nM (active) and 1.44 µM (active) and 680 nM (active); in [12], 2.5 µM (active) and 2.81 µM (active) and 1.76 µM (active). For the same molecule, the AC50 is 1.43 µM (active) and 2.55 µM (active) and 1.67 µM (active) with rat CYP2C6, gene 293989; 2.51 µM (active) and 3.73 µM (active) and 1.4 µM (active) in the experiment with rat CYP3A1, gene 25642.

`CC1=CC(C)C(C=O)C(C)C1` (configuration not stated) (tested in a mixture with another compound): the outcome in experiment [1], in experiment [2], in [3], in experiment [4], in experiment [5] and in [6] was inactive.

In the case of `CC/C(=C(\c1ccccc1)c1ccc(OCCN(C)C)cc1)c1ccccc1`, the AC50 in experiment [1] is 11.6 µM (active) and 12.5 µM (active); in [2] it was 14.1 µM (active) and 11.3 µM (active); in experiment [3] it was 6.22 µM (active) and 6.86 µM (active); in [4] it was 18.3 µM (active) and 7.16 µM (active); in [5], 4.55 µM (active) and 5.13 µM (active); in experiment [6], 10.3 µM (active) and 9.96 µM (active). Besides, the call in experiment [13], in [8] and in [14] was inactive.

As for `O=[N+]([O-])c1cc(N(CCO)CCO)ccc1NCCO`, the AC50 in experiment [15] was 3.87 µM (active); in experiment [9], 2.42 µM (active).

With `CC(=O)OC(C)(C)C`, the call in [13] was inactive.

Take `O=C1OC2(c3ccc(O)cc3Oc3cc(O)ccc32)c2ccccc21`: the result in [1], in [2], in [3], in [4] and in [6] was inactive. In addition, in experiment [5], the AC50 is 1.02 µM (active).

In the case of `O=C(O)C(F)(F)OC(F)(F)C(F)(F)OC(F)(F)C(F)(F)C(F)(F)C(F)(F)F`, the result in experiment [1], in experiment [2], in [3], in [4], in [5] and in experiment [6] was inactive. Further, in [6], the AC50 is 30 µM (active).

With `C=C(C)C(N)=O`, the result in experiment [1], in experiment [2], in [3], in [4], in [5] and in experiment [6] was inactive. The result in experiment [16] was inactive.

Take `CCC(=O)OCC=Cc1ccccc1`: the result in experiment [1], in experiment [2], in experiment [3], in [4], in [5] and in experiment [6] was inactive.

In the case of `CC1(C)[C@H](C=C(Cl)Cl)[C@H]1C(=O)OCc1cccc(Oc2ccccc2)c1`, the outcome in experiment [1], in experiment [2], in [3], in experiment [4], in experiment [5] and in [6] was inactive.

In the case of `CC(C)Cc1ccc(C(C)C(=O)O)cc1` (configuration not stated), the outcome in [1], in [2], in experiment [3], in experiment [4], in experiment [5] and in experiment [6] was inactive. The result in experiment [15] was inactive.

`Nc1ccc(N)c([N+](=O)[O-])c1`: the outcome in experiment [1], in [2], in experiment [4], in [5] and in experiment [6] was inactive.

As to `NC(=O)c1c(Cl)cccc1Cl`, the result in [1], in experiment [2], in experiment [3], in [4], in [5] and in [6] was inactive.
